According to PubChem BioAssay (Tox21):
Inconclusive results are not listed. Active and inactive are the calls of the source. Unless noted, calls follow the shape of the dose curve; as a rule, active = well fitted curve in the direction sought with a large enough effect in the repeat runs; inconclusive = weak or mixed curves; inactive = no such curve, though single readings can be large; an effect the other way counts as inactive or inconclusive.

How the values were obtained:
[1] = qHTS assay for small molecule agonists of the p53 signaling pathway (AID 651631; calls by dose curve; also: nearly all actives have a fitted effect of over 15% in size)
In short: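 Testing took place in human colorectal HCT-116 cells with stable p53RE-driven beta-lactamase. After 16 h of compound exposure at 37 °C, a FRET substrate was added and fluorescence recorded 2 h later.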

[2] = qHTS assay for small molecules that induce genotoxicity in human embryonic kidney cells expressing luciferase-tagged ATAD5 (AID 651632); also: nearly all actives have a fitted effect of over 15% in size
In short: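 Increased luciferase signal from ATAD5-tagged reporter cells indicates DNA-damage-driven ATAD5 induction. HEK293T cells are treated for 16 hr at 37C before detection with Amplite.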

[3] = qHTS assay for small molecule agonists of the p53 signaling pathway - cell viability (AID 651633; calls by dose curve; also: nearly all actives have a fitted effect of over 30% in size)
In short: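 Viability counter-read: CellTiter-Glo luminescence (30 min, room temperature) in the same p53RE-bla plates. These plates had been exposed to compounds for 16 h at 37 C.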

[4] = qHTS assay for small molecules that induce genotoxicity in human embryonic kidney cells expressing luciferase-tagged ATAD5 - cell viability (AID 651634; calls by dose curve; also: nearly all actives have a fitted effect of over 25% in size; also: potency is read from the fitted curve at half-maximal effect)
In short: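 Cytotoxicity counterscreen in HEK293T cells bearing an ATAD5-luciferase reporter: live-cell protease activity measured by CellTiter-Fluor fluorescence after 15.5 hr compound exposure.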

[5] = qHTS assay for small molecule disruptors of the mitochondrial membrane potential - cell viability (AID 720634; calls by dose curve;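 also: human HepG2 liver cancer cells; nearly all actives have a fitted effect of over 20% in size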)
In short: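 After overnight attachment at 37 C, HepG2 cells received compound or DMSO vehicle for 1 hr. Viability is then taken from ATP-driven luminescence following a 30 min room-temperature CellTiter-Glo step.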

[6] = qHTS assay for small molecule disruptors of the mitochondrial membrane potential (AID 720635); also: potency is read from the fitted curve at half-maximal effect
In short: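 Mitochondrial membrane potential tracked with Mito-MPS dye, red aggregates (ex 540/em 590 nm) against green monomers (ex 490/em 535 nm). Compound treatment 1 hr at 37C, dye 30 min in HepG2.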

[7] = qHTS assay to test for compound auto fluorescence at 590 nm (red) in HepG2 cells (AID 720674)
In short: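 Red autofluorescence (Ex/Em 540/590 nm, Rose Bengal sodium equivalents) was measured in HepG2 cells, 2,000 per well in MEM plus 10% FBS, plated overnight at 37 C. Readings were taken 1 hr after adding 23 nL compound or DMSO, at 37 C and 5% CO2.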

[8] = qHTS assay to test for compound auto fluorescence at 535 nm (green) in HepG2 cells (AID 720675)
[9] = qHTS assay to test for compound auto fluorescence at 460 nm (blue) in HEK293 cells (AID 720678)
In short: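 Auto fluorescence in the blue band was quantified as triamterene equivalency. HEK293 cells were seeded at 2,000/well, dosed after a 4-5 hr attachment, and kept overnight at 37C before the 405/460 nm reading.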

[10] = qHTS assay to test for compound auto fluorescence at 590 nm (red) in HEK293 cells (AID 720679)
In short: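 Autofluorescence equivalency to Rose Bengal sodium, 540/590nm, in HEK293 cells exposed overnight to 23 nL compound per well.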

[11] = qHTS assay to test for compound auto fluorescence at 535 nm (green) in HEK293 cells (AID 720680)
[12] = qHTS assay to test for compound auto fluorescence at 460 nm (blue) in HEK293 cell free culture (AID 720681)
In short: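 Blue fluorescence (Ex 405/Em 460 nm, triamterene-equivalent) was read immediately after pin transfer of compound or DMSO into medium (DMEM, 10% FBS) without cells.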

[13] = qHTS assay to test for compound auto fluorescence at 590 nm (red) in HEK293 cell free culture (AID 720683)
In short: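 Red-channel autofluorescence of compounds in culture medium (DMEM, 10% FBS), no cells, measured at 540/590 nm. Rose Bengal sodium is the reference fluorophore for equivalence.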

[14] = qHTS assay to test for compound auto fluorescence at 590 nm (red) in HepG2 cell free culture (AID 720684)
In short: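 Plate contents were MEM with 10% FBS plus test compound or DMSO, no cells. Fluorescence was recorded with 540 nm excitation and 590 nm emission.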

[15] = qHTS assay to test for compound auto fluorescence at 460 nm (blue) in HepG2 cell free culture (AID 720685)
In short: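 Compound (23 nL) or DMSO pinned into cell-free MEM with 10% FBS; blue fluorescence read at 405/460 nm excitation/emission, expressed as auto-fluorescence equivalency to triamterene.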

[16] = qHTS assay to test for compound auto fluorescence at 535 nm (green) in HepG2 cell free culture (AID 720686)
[17] = qHTS assay to test for compound auto fluorescence at 460 nm (blue) in HepG2 cells (AID 720687)
In short: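 Blue-channel autofluorescence (Ex/Em 405/460 nm, triamterene-equivalent) was measured after 1 hr compound exposure at 37 C, 5% CO2. Cells were HepG2, plated overnight at 37 C in MEM plus 10% FBS.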

[18] = qHTS assay to test for compound auto fluorescence at 535 nm (green) in HEK293 cell free culture (AID 720682)
In short: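 DMEM + 10% FBS, cell-free; cpd or DMSO pinned in; Ex485/Em535 read; output as fluorescein-equivalent signal.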

[19] = biological target: Glucocorticoid receptor (Homo sapiens) (UniProt P04150); assay: qHTS assay to identify small molecule agonists of the glucocorticoid receptor (GR) signaling pathway (AID 720691; active = well fitted activation curve with a large enough effect in the signal ratio in the repeat runs, not every such curve was filed as active; the % refers to the signal ratio); conditions: GR-bla HeLa, beta-lactamase reporter ratio, 18 h; activation: at 62.4 µM (top of the series) unless noted
In short: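 Agonist mode in a HeLa line carrying a GRE-controlled beta-lactamase reporter. Compounds act for 18 h at 37 C before a 2 h room-temperature FRET substrate step and fluorescence reading.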

[20] = biological target: Glucocorticoid receptor (Homo sapiens) (UniProt P04150); assay: qHTS assay to identify small molecule antagonists of the glucocorticoid receptor (GR) signaling pathway (AID 720692; active = well fitted inhibition curve with a large enough effect in the signal ratio in the repeat runs, not every such curve was filed as active; the % refers to the signal ratio; also: potency is read from the fitted curve at half-maximal effect)
In short: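 Cells plated, rested 4 h at 37 C/5% CO2; compounds in DMSO pin-transferred; dexamethasone added to 5 nM final; 18 h at 37 C; B/G FRET substrate added, 2 h room temperature; fluorescence measured.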
% is scaled to controls: 0 for no effect and ±100 for the full control effect.

Chain of Glucocorticoid receptor (Homo sapiens) (P04150 whole entry, looked up): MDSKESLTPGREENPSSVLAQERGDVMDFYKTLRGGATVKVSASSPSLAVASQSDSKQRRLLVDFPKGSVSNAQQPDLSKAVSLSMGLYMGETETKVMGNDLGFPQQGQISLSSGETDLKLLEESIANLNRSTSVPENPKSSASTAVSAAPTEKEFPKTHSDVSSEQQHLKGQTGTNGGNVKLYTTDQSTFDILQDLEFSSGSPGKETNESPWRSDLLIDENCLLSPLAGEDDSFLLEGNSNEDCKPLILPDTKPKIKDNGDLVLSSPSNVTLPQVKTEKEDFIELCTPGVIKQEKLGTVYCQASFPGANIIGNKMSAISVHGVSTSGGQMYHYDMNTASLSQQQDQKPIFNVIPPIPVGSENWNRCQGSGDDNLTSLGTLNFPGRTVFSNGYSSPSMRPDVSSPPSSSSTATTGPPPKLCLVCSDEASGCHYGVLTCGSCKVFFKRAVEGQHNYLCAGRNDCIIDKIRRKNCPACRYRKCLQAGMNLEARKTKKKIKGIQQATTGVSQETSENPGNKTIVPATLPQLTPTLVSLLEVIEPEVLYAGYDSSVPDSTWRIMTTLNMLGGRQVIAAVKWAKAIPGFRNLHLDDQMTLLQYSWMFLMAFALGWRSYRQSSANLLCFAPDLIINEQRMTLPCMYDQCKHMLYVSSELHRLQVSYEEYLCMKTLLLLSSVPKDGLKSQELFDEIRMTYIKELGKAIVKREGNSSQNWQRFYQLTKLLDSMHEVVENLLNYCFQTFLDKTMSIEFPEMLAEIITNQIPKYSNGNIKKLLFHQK

CC(CC=O)c1ccccc1 (stereo not drawn)
inactive: Potency [1] | Potency [2] | Potency [3] | Potency [4] | Potency [5] | Potency [7] | Potency [8] | outcome [9] | Potency [10] | outcome [11] | outcome [12] | Potency [13] | Potency [14] | outcome [15] | Potency [16] | outcome [17]
active: Potency [6] 54.5 µM

CCCCCCCCCCCC(=O)OC[C@@H](O)[C@H]1OC[C@H](OCCO)[C@H]1OCCO
inactive: Potency [1] | Potency [2] | Potency [3] | Potency [4] | Potency [5] | Potency [6] | Potency [8] | outcome [9] | Potency [10] | outcome [11] | outcome [12] | outcome [18] | Potency [13] | Potency [14] | outcome [15] | Potency [16] | outcome [17]

C[C@H](CCC(=O)O)[C@H]1CC[C@H]2[C@@H]3CC[C@@H]4C[C@H](O)CC[C@]4(C)[C@H]3C[C@H](O)[C@]12C
inactive: Potency [1] | Potency [2] | Potency [3] | Potency [4] | Potency [5] | Potency [7] | Potency [8] | outcome [9] | Potency [10] | outcome [11] | outcome [12] | outcome [18] | Potency [13] | Potency [14] | outcome [15] | Potency [16] | outcome [17] | Potency [19]
active: Potency [20] 49.1 µM

NCC(=O)O
inactive: Potency [1] | Potency [2] | Potency [3] | Potency [4] | Potency [5] | Potency [7] | Potency [8] | outcome [9] | Potency [10] | outcome [11] | outcome [12] | outcome [18] | Potency [13] | Potency [14] | outcome [15] | Potency [16] | outcome [17] | Potency [19] | Potency [20]

O=C1[C@H]2CCCC[C@H]2C(=O)N1CCCCN1CCN(c2nsc3ccccc23)CC1
inactive: Potency [1] | Potency [2] | Potency [3] | Potency [4] | Potency [5] | Potency [7] | Potency [8] | outcome [9] | Potency [10] | outcome [11] | outcome [12] | outcome [18] | Potency [13] | Potency [14] | outcome [15] | Potency [16] | outcome [17]

CC(C)(O)c1ccc(CNC(=O)c2cccnc2Oc2ccc(F)cc2)cc1
inactive: Potency [1] | Potency [2] | Potency [3] | Potency [4] | Potency [5] | Potency [6] | Potency [7] | Potency [8] | outcome [9] | Potency [10] | outcome [11] | outcome [12] | outcome [18] | Potency [13] | Potency [14] | outcome [15] | Potency [16] | outcome [17] | Potency [19] | Potency [20]

CCCCC(CC)CN1C(=O)C2C3C=CC(C3)C2C1=O (stereo not drawn)
inactive: Potency [1] | Potency [2] | Potency [3] | Potency [4] | Potency [5] | Potency [7] | Potency [8] | outcome [9] | Potency [10] | outcome [11] | outcome [12] | outcome [18] | Potency [13] | Potency [14] | outcome [15] | outcome [17]

O=C(NCCO[N+](=O)[O-])c1cccnc1
inactive: Potency [1] | Potency [2] | Potency [3] | Potency [4] | Potency [5] | Potency [6] | Potency [7] | outcome [9] | Potency [10] | outcome [11] | outcome [12] | outcome [18] | Potency [13] | Potency [14] | outcome [15] | Potency [16] | outcome [17] | Potency [19] | Potency [20]

O=[N+]([O-])c1ccc(NCCO)c(OCCO)c1
active: Potency [4] 61.2 µM
inactive: Potency [1] | Potency [2] | Potency [3] | Potency [5] | Potency [6] | Potency [7] | outcome [9] | Potency [10] | outcome [12] | outcome [18] | Potency [13] | Potency [14] | outcome [15] | outcome [17] | Potency [20]

O=C1OC(CN2CCOCC2)CN1/N=C/c1ccc([N+](=O)[O-])o1 (stereo not drawn)
inactive: Potency [1] | Potency [2] | Potency [3] | Potency [4] | Potency [5] | fluorescence, relative to Rose Bengal [7] -0.0946% [at 18.6 µM] | fluorescence, % of fluorescein control [8] -0.0437% [at 18.6 µM] | fluorescence, % of triamterene [9] -0.0248% [at 18.6 µM] | fluorescence, % of fluorescent control [10] 0.088% [at 18.6 µM] | fluorescence, % of fluorescein [11] -0.416% [at 18.6 µM] | fluorescence, % of fluorescent control [12] -0.128% [at 18.6 µM] | activity change [18] -0.0395% [at 18.6 µM] | fluorescence, % of fluorescent control [13] 0.0972% [at 18.6 µM] | fluorescence, % of Rose Bengal [14] 0.113% [at 18.6 µM] | fluorescence, % of fluorescent control [15] -0.135% [at 18.6 µM] | fluorescence, % of fluorescein control [16] -0.14% [at 18.6 µM] | fluorescence, % of fluorescent control [17] -0.0405% [at 18.6 µM] | Potency [19] | Potency [20]

CC1=CCCC(C)(C)C12CCC(C)O2 (stereo not drawn)
inactive: Potency [1] | Potency [2] | Potency [3] | Potency [4] | Potency [5] | Potency [7] | Potency [8] | outcome [9] | Potency [10] | outcome [11] | outcome [12] | outcome [18] | Potency [13] | Potency [14] | outcome [15] | Potency [16] | outcome [17]

NCc1ccccc1Sc1ccccc1CO
inactive: Potency [1] | Potency [2] | Potency [3] | Potency [4] | Potency [5] | Potency [6] | Potency [7] | Potency [8] | Potency [10] | outcome [11] | outcome [12] | Potency [13] | Potency [14] | outcome [15] | Potency [16] | outcome [17]

C[N+]1(CC2COC(c3ccccc3)(C3CCCCC3)O2)CCCCC1 (stereo not drawn)
inactive: Potency [1] | Potency [2] | Potency [3] | Potency [4] | Potency [5] | Potency [6] | Potency [7] | Potency [8] | outcome [9] | Potency [10] | outcome [11] | outcome [12] | outcome [18] | Potency [13] | Potency [14] | outcome [15] | Potency [16] | outcome [17] | Potency [19]

Cc1ccccc1S(=O)(=O)O
inactive: Potency [1] | Potency [2] | Potency [3] | Potency [4] | Potency [5] | Potency [6] | Potency [7] | outcome [9] | Potency [10] | outcome [11] | outcome [12] | outcome [18] | Potency [13] | Potency [14] | outcome [15] | Potency [16] | outcome [17]
